JMJD2A Tudor: blocks the human JMJD2A Tudor domain. AlphaScreen JMJD2A-Tudor / H3K4me3 peptide binding. Potency, µM (top dose mostly 114 µM), inactives show at the top dose activity change, negative = inhibition, hits mostly inhibitors. 4.4% of 390,000 active. O75164. AID 504339; further: on the % scale 0 is the no-effect control and ±100 the full control effect; nearly all actives have a fitted effect of over 50% in size
BAZ2B block: inhibitors of human BAZ2B bromodomain | Q9UIF8 | AlphaScreen BAZ2B-H3K14Ac peptide displacement | Potency, µM (top dose mostly 114 µM), without a hit: at the top dose activity change, negative = inhibition, most hits filed as inhibitors | 4.4% of 360,000 active | AID 504333; further: on the % scale 0 is the no-effect control and ±100 the full control effect; nearly all actives have a fitted effect of over 60% in size
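Inhibition is scored as reduced AlphaScreen emission. The BAZ2B/b-H3(5-23)K14Ac complex (50 nM each) in PBS pH 7.4, 0.01% Tween-20 meets compound (up to 110 uM) for 30 min at RT before bead addition.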
G9a block: G9a (human) methyltransferase inhibition. G9a H3K9 monomethylation, AlphaScreen, 2 h. 8.8% of 350,000 active. Potency, µM (series often up to 102 µM), for inactives: at the highest dose activity, negative = inhibition, actives largely listed as inhibitors. AID 504332; further: on the % scale 0 is the no-effect control and ±100 the full control effect; nearly all actives have a fitted effect of over 75% in size
Target sequence (Q96KQ7 913-1193 limits assumed): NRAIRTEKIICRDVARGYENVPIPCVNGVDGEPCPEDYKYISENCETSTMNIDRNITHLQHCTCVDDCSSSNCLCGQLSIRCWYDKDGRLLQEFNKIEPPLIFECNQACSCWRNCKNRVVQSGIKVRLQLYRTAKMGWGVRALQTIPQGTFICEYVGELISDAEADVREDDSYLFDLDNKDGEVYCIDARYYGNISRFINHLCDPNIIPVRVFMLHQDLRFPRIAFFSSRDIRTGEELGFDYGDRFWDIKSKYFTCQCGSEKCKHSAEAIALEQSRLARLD
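G9a (20 nM) preincubated 15 min RT with compounds, then 500 nM biotinylated H3K9 peptide and 20 uM SAM added; 2 h RT reaction. Monomethyl-H3K9 product detected by AlphaScreen with anti-H3K9me1 antibody, streptavidin donor and anti-rabbit IgG acceptor beads.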
HP1b binding inh: blocks HP1-beta chromodomain binding to methylated histone tails; 0.56% of 390,000 active; P83916; Potency, µM (top dose mostly 114 µM), for inactives: at the highest dose activity change, negative = inhibition, hits mostly inhibitors; AlphaScreen HP1-beta / biotin-H3K9me3 peptide binding; further: nearly all actives have a fitted effect of over 70% in size
Target sequence (P83916 whole entry, looked up): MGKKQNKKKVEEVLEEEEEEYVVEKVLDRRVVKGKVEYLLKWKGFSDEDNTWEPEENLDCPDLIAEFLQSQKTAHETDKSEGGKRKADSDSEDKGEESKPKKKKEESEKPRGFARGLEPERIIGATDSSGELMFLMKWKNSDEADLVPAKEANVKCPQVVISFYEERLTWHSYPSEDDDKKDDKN
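Compound inhibition of the preformed complex between 50 nM HP1-beta and 50 nM biotinylated H3K9me3 peptide was read by AlphaScreen. Buffer was PBS pH 7.4 with 0.01% Tween-20. Incubations ran 30 min at room temperature, with 10 ug/mL donor/acceptor beads.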
Sfp PPTase inh: inhibitors of Bacillus subtilis Sfp phosphopantetheinyl transferase. Potency, µM, for the others: largest response in the series, negative = inhibition, usual class: inhibitors. Q9F4F7. Biochemical Sfp PPTase activity, qHTS. 3.5% of 310,000 active;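 further: the enzyme is Sfp with the accession as filed and its product quenches rhodamine fluorescence; 0% = enzyme reaction without inhibitor and -100% = no enzyme wells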
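Fluorescence-quenching assay: 15 nM Sfp-PPTase preincubated 15 min at room temperature with compound, then 5 uM rhodamine-CoA and 12.5 uM BHQ-2-labelled YbbR peptide added. Fluorescence (ex 525/em 598 nm) read at start and after 30 min; difference gives rate.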
TDP1 inh: blocks human tyrosyl-DNA phosphodiesterase 1 | Q9NUW8 | recombinant TDP1, AlphaScreen DNA substrate cleavage | Potency, µM (doses to about 130 µM), without a hit: top-dose activity change, negative = inhibition, most hits filed as inhibitors | 0.28% of 350,000 active | AID 485290; further: on the % scale 0 is the no-effect control and ±100 the full control effect; nearly all actives have a fitted effect of over 40% in size
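Signal: AlphaScreen proximity between streptavidin donor and anti-FITC acceptor beads on intact substrate. Reaction: Tdp1 1 nM, substrate 15 nM final, 5 min RT after 15 min compound preincubation.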
* = called active by the depositor; u = inconclusive; x = no result shown; [ ] = dose if it differs, or a comment. An excerpt weighted towards active compounds, which were near 12% of everything screened. The call rests on the fitted dose curve; in most records, active means well fitted curve in the direction sought with a large enough effect; inconclusive means small, poorly fitted or top-dose-only effect, or another doubt; inactive means no such curve, though single readings can be large; an effect the other way counts as inactive or inconclusive. Potency means the concentration at half of the fitted maximal effect.

SMILES | JMJD2A Tudor | BAZ2B block | G9a block | HP1b binding inh | Sfp PPTase inh | TDP1 inh
Cc1ccc(C(=O)NC(=S)NCc2ccco2)cc1 | u | u | 45µM* | -14% | -23% | 5%
CN(C)c1ccc(/C=N/n2c(-c3ccccc3Br)n[nH]c2=S)cc1 | 14µM* | u | 0.71µM* | -19% | 56µM* | x
COc1cc(OC)cc(C(=O)NCC(=O)NCCN2C(=O)S/C(=C\c3ccc4c(c3)OCO4)C2=O)c1 | -20% | x | x | 36% | x | x
COc1ccc(S(=O)(=O)Cc2ccc(C(=O)O)o2)cc1 | 3% | -13% | -35% | 32% | 18% | x
CCC(CO)NCC(O)COCc1ccc2c(c1)OCO2 (stereo not drawn) | 50µM* | 79µM* | u | -9% | -27% | -11%
COc1ccc(C(=O)NC(=S)N(C)C2CCCCC2)cc1 | -11% | -37% | 79µM* | 41% | 1% | 3%
O=C1NC(c2cccc3ccccc23)Nc2ccccc21 (stereo not drawn) | -12% | x | x | 32% | x | x
CCCC(=O)Nc1c2c(nn1-c1ccc(C)cc1C)CSC2 | -19% | -5% | 22µM* | 28% | u | 2%
CN(C)c1ccc(-c2cc[nH]c(=O)c2N)cc1 | 20µM* | x | x | x | x | 9%
CCN1/C(=C2\OC(=S)N(C)C2=O)C=Cc2ccccc21 | -12% | x | 3% | 15% | -13% | 7%
CC(=O)Nc1ccc(-c2csc(Nc3ccccn3)n2)cc1 | -20% | -5% | x | 24% | -27% | x
Nc1cc2c([N+](=O)[O-])cccc2o1 | -22% | 56µM* | 3%[2.33 µM] | -24% | 6% | 10%
CCCOC1CCCN(C(=O)c2cc(COc3ccc(-n4cncn4)cc3)on2)C1 (stereo not drawn) | -5% | -4% | x | 25% | 17% | 2%
COc1ccccc1N1CCN(Cc2c[nH]c3ccccc23)CC1 | -26% | -17% | 3% | -11% | 16% | 3%
O=C1C2CCCN2C(c2ccccc2)N1c1nccs1 (stereo not drawn) | u | u | u | 19% | 50µM* | 2%
CCCn1c(N)c(N(CCOC)C(=O)/C=C/c2cccc(Cl)c2)c(=O)[nH]c1=O | -9% | 7% | -21% | 15% | 20% | -6%
O=C(NCCCN1CCN(c2ccc(F)cc2)CC1)C1COc2ccccc2C1 (stereo not drawn) | u | u | 5%[59 µM] | 0%[57 µM] | x | 7%
OCCNCCSc1nc(C2CCCCC2)n(-c2ccccc2Cl)n1 | 0.89µM* | u | u | -11% | -24% | -1%
O=C1C(=O)N(c2ccccc2)C(c2ccccc2[N+](=O)[O-])/C1=C(\O)c1ccccc1 (stereo not drawn) | -32% | u | u | u | 13µM* | 5%
CCC(C)Sc1nnc(Cc2cc(=O)[nH]c(=O)[nH]2)n1-c1ccc(F)cc1 (stereo not drawn) | -12% | 42% | 40µM* | 67% | u | 7%
N#C/C(=C\c1ccc(N2CCOCC2)o1)C(=O)NCC1CCCO1 (stereo not drawn) | -12% | -16% | x | 23% | -1% | 3%
Cc1ccc(/C=C(\NC(=O)c2ccccc2)C(=O)NC2CCN(Cc3ccccc3)CC2)o1 | -20% | -11% | x | 4% | 20% | 2%
CC1=NN(c2ccc(Cl)c(C(=O)O)c2)C(=O)C1 | 56µM* | -26% | 50µM* | -38% | 13% | x
Cc1cc(C)c2nc(-c3cccnc3)cc(C(=O)NC(C)c3cnn(C)c3C)c2c1 (stereo not drawn) | -10% | -28% | 28%[12.7 µM] | 28% | 15% | 3%
O=C1CC(c2ccccc2)Sc2nc3ccccc3n21 (stereo not drawn) | 18% | 11% | u | 60% | 9% | 3%
SMILES | JMJD2A Tudor | BAZ2B block | G9a block | HP1b binding inh | Sfp PPTase inh | TDP1 inh
COc1ccc(/C=C/C(=O)/C=C/c2ccc(OC)cc2OC)c(OC)c1 | x | x | x | x | -1% | -2%
O=C(Nc1nc(-c2ccccc2)cs1)c1cccc([N+](=O)[O-])c1C(=O)O | -21% | 2% | 50µM* | 34% | 6% | 4%
COc1cc2ccc(=O)oc2c(OC)c1OC | x | x | -25%[2.33 µM] | x | 1% | 3%[56.1 µM]
Cc1cccc2nc(-c3cccnc3)c(Nc3ccc(C(C)C)cc3)n12 | -15% | -13% | u | 0% | x | 0%
CC(C)c1nc2sc3c(SCCN(C)C)ncnc3c2c2c1CCC2 | u | x | x | -7% | x | x
COc1ccc(C2=NOC3(CC(=O)N(c4ccc(F)cc4)C3=O)C2)c(OC)c1 (stereo not drawn) | -27% | -29% | 50µM* | 6% | 11% | -1%
CCc1nc(NCc2ccccn2)c2oc3ccccc3c2n1 | -23% | u | 25µM* | 35% | 13% | 6%
CC1Cc2ccccc2N1C(=O)c1cccnc1 (stereo not drawn) | -2% | 4% | 50µM* | 19% | -5% | -5%
Cc1ccccc1OCC(O)CN1CCN(CC(O)COc2ccccc2C)C(C)C1 (stereo not drawn) | 2µM* | 22µM* | 18%[2.33 µM] | u | u | x
O=C(Nc1nc(-c2ccccc2)cs1)c1cccc([N+](=O)[O-])c1 | u | 40µM* | 32µM* | -26% | 0% | 8%
CCOc1ccccc1NC(=O)C1CCN(C(=O)C2CC(=O)N(c3ccc(C)cc3)C2)CC1 (stereo not drawn) | -19% | 7% | 15% | -13% | 9% | 10%
CN1CCN(S(=O)(=O)c2cccc(C(=O)Nc3cc(Cl)ccc3N3CCOCC3)c2)CC1 | -13% | -3% | 16µM* | 15% | x | 4%
C/C(=C\c1ccc(C)o1)C(=O)c1c(C)cc(C)[nH]c1=O | -19% | x | 50µM* | 20% | 32µM* | 1%
O=C(O)Cc1sc(Nc2ccccc2)nc1-c1cccs1 | -15% | -26% | 0%[12.7 µM] | -26% | 50µM* | x
C/C(=N\NC(=O)c1cc2ccccc2cc1O)c1cc2ccccc2o1 | -35% | 2% | 1% | 8% | -1% | 8%
O=C(CCCN1C(=O)CSc2ncccc21)N1CCN(Cc2ccccc2)CC1 | -6% | -1% | 35µM* | 71% | 6% | 2%
O=C(O)C(Cc1ccccc1)N1C(=O)c2c(Cl)c(Cl)c(Cl)c(Cl)c2C1=O (stereo not drawn) | 89µM* | x | x | -4% | x | x
Cc1[nH]c(=O)[nH]c1C(=O)CCCCC(=O)O | 0.89µM* | 0.89µM* | 1.6µM* | -96% | 14% | 6%
Cc1ccc(B(O)O)cc1 | -11% | x | x | 41% | 17% | 2%
CN(CC(=O)Nc1ccc(F)cc1)C(=O)c1cc(-c2ccco2)nc2ccccc12 | u | 40µM* | -10%[0.501 µM] | -14% | x | x
Cc1sc(NC(=S)Nc2ccc(F)cc2)c(C(N)=O)c1C | -6%[11.4 µM] | -15% | 28µM* | -10% | 20µM* | 6%

High-throughput results: PubChem BioAssay, National Center for Advancing Translational Sciences (NCATS)
